Data from PubChem BioAssay.
Records with an inconclusive call do not appear. Calls of active or inactive are those of the source.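 Rule for the calls, unless noted: active = viability at or below 30% in both replicate assays; inconclusive = viability at or below 30% in just one of the two assays; inactive = the rest.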

Key:
[1] = Her2 expression decrease, cell viability multiplex – SKBR3 breast tumor cells, AlphaScreen, ATP viability, primary screen (AID 461;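 active = Her2 level under about 52% in both replicate screens, with viability over 70% of control, limit read from the data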;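 for Her2 level: lower value means less Her2 protein in the cells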;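 for viability: percent of carrier control wells set as 100% viability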); settings: SKBR3 Her2 protein level, 18-24 h, measured here: SKBR3 viability, ATP luminescence, at 10 µM
[2] = biological target: Receptor tyrosine-protein kinase erbB-2 (Homo sapiens) (UniProt P04626); test: as above; settings: 18-24 h, at 10 µM, stronger effect = lower value
Receptor tyrosine-protein kinase erbB-2 (Homo sapiens), sequence (P04626 whole entry, looked up): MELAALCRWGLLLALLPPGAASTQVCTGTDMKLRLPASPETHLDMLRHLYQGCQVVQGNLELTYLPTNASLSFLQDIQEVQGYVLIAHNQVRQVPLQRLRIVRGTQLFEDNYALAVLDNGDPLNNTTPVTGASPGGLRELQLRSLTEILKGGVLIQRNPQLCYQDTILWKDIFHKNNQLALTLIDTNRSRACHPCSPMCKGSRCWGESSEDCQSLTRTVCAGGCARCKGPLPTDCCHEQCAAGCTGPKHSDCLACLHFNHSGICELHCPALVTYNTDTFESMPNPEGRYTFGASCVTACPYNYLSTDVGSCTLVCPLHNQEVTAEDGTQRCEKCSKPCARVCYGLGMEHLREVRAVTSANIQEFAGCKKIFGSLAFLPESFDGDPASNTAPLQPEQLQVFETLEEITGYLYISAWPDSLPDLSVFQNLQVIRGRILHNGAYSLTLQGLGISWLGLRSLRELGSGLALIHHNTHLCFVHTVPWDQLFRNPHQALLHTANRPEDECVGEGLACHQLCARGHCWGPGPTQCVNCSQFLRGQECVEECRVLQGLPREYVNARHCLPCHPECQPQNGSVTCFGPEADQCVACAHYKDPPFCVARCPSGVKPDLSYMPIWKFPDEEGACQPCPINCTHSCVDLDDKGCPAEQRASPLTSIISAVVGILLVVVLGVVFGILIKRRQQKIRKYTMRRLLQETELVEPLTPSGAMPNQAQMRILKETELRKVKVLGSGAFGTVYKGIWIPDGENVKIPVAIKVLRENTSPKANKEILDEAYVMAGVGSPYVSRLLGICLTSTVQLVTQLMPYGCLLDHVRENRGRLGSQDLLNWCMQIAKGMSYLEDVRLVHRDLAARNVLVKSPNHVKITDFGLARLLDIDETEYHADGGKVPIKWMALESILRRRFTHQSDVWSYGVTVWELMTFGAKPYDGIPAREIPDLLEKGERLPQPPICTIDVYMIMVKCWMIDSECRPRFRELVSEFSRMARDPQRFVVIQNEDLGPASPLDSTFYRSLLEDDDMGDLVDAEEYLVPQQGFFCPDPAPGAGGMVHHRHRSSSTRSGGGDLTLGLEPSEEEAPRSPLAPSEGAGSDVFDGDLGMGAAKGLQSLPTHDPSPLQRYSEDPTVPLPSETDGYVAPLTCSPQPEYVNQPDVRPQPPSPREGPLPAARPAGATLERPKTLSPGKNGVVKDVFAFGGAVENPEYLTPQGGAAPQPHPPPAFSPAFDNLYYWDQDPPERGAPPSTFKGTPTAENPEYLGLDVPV

[3] = reduced viability of SK-BR-3 breast cancer cells – cell-based, 24 h, human, pilot screen (AID 572;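 active = viability at or below 10% of carrier control in both of two separate runs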;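 note: compound exposure lasted between 18 and 24 h rather than exactly 24 h; 100% = carrier-treated control wells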); settings: SK-BR-3 viability, CellTiter-Glo luminescence, at 10 µM, stronger effect = lower value
[4] = HUVEC growth inhibition – cell-based, human, primary screen (AID 575); settings: HUVEC proliferation, CellTiter-Glo luminescence, 72 h; at 10 µM; stronger effect = lower value;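 note: 100% = median of untreated cell wells with 0.1% DMSO on each plate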
[5] = H69AR cell proliferation blockers – human, duplicate replicates, primary screen (AID 580;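 active = viability at or under a set limit in both replicates, limit being median viability minus 3 SD, cut at about 48% in these data, passing the limit was not always enough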;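 note: 100% = mean luminescence of untreated wells and 0% = no signal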); settings: H69AR lung tumor cells viability, ATP luminescence, 72 h; at 10 µM; stronger effect = lower value
[6] = MRP1 drug-resistance reversers in H69AR cells – cell-based, doxorubicin co-treatment, pilot screen (AID 601;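 active = viability loss from added drug above about 55%, and viability with drug at most 40%, in both replicates, limit read from the data, passing the limit was not always enough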); settings: CellTiter-Glo, 72 h, at 10 µM; for differential viability (reversal): stronger effect = higher value
[7] = yeast transport mutant growth inhibition pilot in 384-well plates, post-Golgi transport modulator project (AID 636; in the data active = inhibition above about 31%); settings: absorbance 615 nm, about 18 h, stronger effect = higher value
[8] = growth suppression of yeast trafficking mutant, preliminary HTS, modulators of trafficking downstream of Golgi apparatus project, 1536-format plate, OD 615 nm (AID 637; in the data active = inhibition above about 30%); settings: yeast transport mutant growth, absorbance 615 nm, 18 h; stronger effect = higher value
[9] = S. cerevisiae growth inhibition in permissive medium (OD615), pilot counter-assay for S. cerevisiae lifespan shortening project, permissive growth control (AID 705;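 active = growth inhibition above 25% in both replicates, a cutoff set 3 SD above the mean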); settings: OD615, 24 h, at 10 µM, stronger effect = higher value
[10] = S. cerevisiae growth inhibition in restrictive medium, OD615, pilot screen, restrictive growth control, yeast lifespan reduction project (AID 706;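 active = growth inhibition above a set limit, 3 SD over mean compound inhibition, in both replicates, cut at about 43% in these data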;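 note: modified DeaD lifespan yeast strain shifted to restrictive glucose medium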); settings: OD615, 48 h, at 10 µM, stronger effect = higher value
[11] = doxorubicin toxicity protection in MRP-1 cells – H69AR cells, CellTiter-Glo, duplicate, MRP-1 activator project, pilot screen (AID 807;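 active = viability increase at or above a cutoff of the median across tested compounds plus 3 SD, cut at about 8.5% in these data, passing the limit was not always enough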;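 note: compound pretreatment 18-22 h then 72 h combined with doxorubicin; 0% = doxorubicin alone and 100% = vehicle without doxorubicin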); settings: H69AR viability with doxorubicin, CellTiter-Glo luminescence; at 10 µM; stronger effect = higher value
[12] = viability of HCT116 without oncogenic beta-catenin – human colon tumor cells, pilot screen (AID 823;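 active = cell viability at or below a set limit in both duplicate runs, the limit being the all-compound median minus 4 SD, cut at about 23% in these data, passing the limit was not always enough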;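 note: 0% = wells killed by 20 µM Hyamine and 100% = untreated DMSO cell wells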); settings: HCT116 beta-catenin knockout viability, CellTiter-Glo, 60 h; at 10 µM; stronger effect = lower value
[13] = viability of PTEN-null HCT116 cells – cell-based, HCT116 clonal line, CellTiter-Glo, pilot screen (AID 824;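 active = viability at or below 27.92% in each of two runs, the all-compound median minus 4 SD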;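 note: 0% = 20 µM Hyamine control and 100% = vehicle cell control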); settings: HCT116 PTEN-deleted viability, 60 h, at 10 µM, stronger effect = lower value
[14] = RAM pathway blockade in budding yeast – dse1pr::URA3 reporter, 5-FOA selection, pilot screen (AID 869;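 active = inhibition over a set limit, the all-compound mean plus 3 SD, in both replicate runs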;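 note: 0% = DMSO wells with no growth and 100% = 10 µM 1-NA-PP1 with full growth; RAM network block rescues cells from 5-FOA so hits raise OD615 growth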); settings: S. cerevisiae dse1pr::URA3 5-FOA growth, OD615, 2 d; at 10 µM; stronger effect = higher value; strain carries analog-sensitive mutant Cbk1 kinase
[15] = RAM signaling pathway blockade in yeast – S. cerevisiae, Pdr1DBD-CYC8 efflux-inhibited sensitized strain, primary screen (AID 1298;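 active = RAM network inhibition above 8.4% in each of two replicates, 3 SD over the compound average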;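 note: 0% = DMSO untreated cells without growth and 100% = 10 µM 1-NA-PP1 full growth; higher means more yeast growth rescued from 5-FOA killing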); settings: S. cerevisiae cbk1-as DSE1-URA3 strain, 5-FOA growth OD615, 2 d; at 50 µM; stronger effect = higher value
[16] = H69AR cells + 2 uM doxorubicin, measured here: viability with 2 uM doxorubicin, stronger effect = lower value
[17] = H69AR cells, compound alone cytotoxicity

COCCCNC(=O)CC1Oc2ccccc2NC1=O (stereo not drawn)
83.3%: viability [6, 17]
inactive: Her2 level [2] 100% | viability [3] 86.5% | viability [4] 111% | viability [5] 83.3% | differential viability (reversal) ([6]; H69AR cells + 2 uM doxorubicin) -5.41% | inhibition [7] -5.73% | inhibition [8] -2.83% | growth inhibition [9] -2.61% | growth inhibition [10] -1.36% | viability increase [11] 0.06% | viability [12] 97.6% | viability [13] 102% | inhibition [14] 1.65% | RAM network inhibition [15] 2.25%
86.5%: viability [1]
88.7%: viability [6, 16]

Cc1nnc(NC(=O)CSc2cn(CCNC(=O)c3ccccc3)c3ccccc23)s1
80.4%: viability [6, 17]
inactive: Her2 level [2] 106% | viability [3] 83.5% | viability [4] 75.5% | viability [5] 80.4% | differential viability (reversal) ([6]; H69AR cells + 2 uM doxorubicin) 13.6% | inhibition [7] -3.2% | inhibition [8] -4.17% | growth inhibition [9] 3.24% | growth inhibition [10] 17% | viability increase [11] -0.89% | viability [12] 93.5% | viability [13] 88% | inhibition [14] -0.12% | RAM network inhibition [15] 1.15%
66.8%: viability [6, 16]
83.5%: viability [1]

CCOc1ccc(N(CC(=O)NCc2ccco2)S(=O)(=O)c2ccc(OC)c(OC)c2)cc1
79%: viability [1]
inactive: Her2 level [2] 85% | viability [3] 79% | viability [4] 89.3% | viability [5] 83.7% | differential viability (reversal) ([6]; H69AR cells + 2 uM doxorubicin) 0.495% | inhibition [7] -3.51% | inhibition [8] -6.5% | growth inhibition [9] -3.81% | growth inhibition [10] -16.6% | viability increase [11] -4.63% | viability [12] 94.7% | viability [13] 90.4% | inhibition [14] 2.28% | RAM network inhibition [15] 2.74%
83.2%: viability [6, 16]
83.7%: viability [6, 17]

Cc1occc1C(=O)N1CCN(c2ncccn2)CC1
95.8%: viability [6, 17]
86.9%: viability [6, 16]
inactive: Her2 level [2] 118% | viability [3] 87% | viability [4] 99.6% | viability [5] 95.8% | differential viability (reversal) ([6]; H69AR cells + 2 uM doxorubicin) 8.91% | inhibition [7] 2.56% | inhibition [8] -5.83% | growth inhibition [9] -15.2% | growth inhibition [10] -1.04% | viability increase [11] -0.73% | viability [12] 101% | viability [13] 91.9% | inhibition [14] 1.98% | RAM network inhibition [15] 1.89%
87%: viability [1]

CC1C(=O)C(C)C(c2cccs2)NC1c1cccs1 (stereo not drawn)
100%: viability [6, 16]
83%: viability [1]
inactive: Her2 level [2] 100% | viability [3] 83% | viability [4] 101% | viability [5] 104% | differential viability (reversal) ([6]; H69AR cells + 2 uM doxorubicin) 3.58% | inhibition [7] 1.73% | inhibition [8] 2.42% | growth inhibition [9] -1.82% | growth inhibition [10] -0.61% | viability increase [11] 0.03% | viability [12] 87.3% | viability [13] 91% | inhibition [14] 0.78% | RAM network inhibition [15] 1.45%
104%: viability [6, 17]

CC1CCN(Cc2nc3c(c(=O)n(C)c(=O)n3C)n2Cc2cccc3ccccc23)CC1
84%: viability [1]
84.9%: viability [6, 17]
89.2%: viability [6, 16]
inactive: Her2 level [2] 86.5% | viability [3] 84% | viability [4] 98% | viability [5] 84.9% | differential viability (reversal) ([6]; H69AR cells + 2 uM doxorubicin) -4.26% | inhibition [7] -4% | inhibition [8] 3.67% | growth inhibition [9] -0.525% | growth inhibition [10] 0.35% | viability increase [11] -1.93% | viability [12] 87% | viability [13] 88.2% | inhibition [14] 0.115% | RAM network inhibition [15] 7.49%

CC(C)CCN(C)C1CCN(S(=O)(=O)c2ccc(F)cc2)CC1
87%: viability [1]
91.6%: viability [6, 16]
inactive: Her2 level [2] 104% | viability [3] 87% | viability [4] 107% | viability [5] 81% | differential viability (reversal) ([6]; H69AR cells + 2 uM doxorubicin) -10.5% | inhibition [7] -1.87% | inhibition [8] -4.33% | growth inhibition [9] -7.46% | growth inhibition [10] 10.4% | viability increase [11] -2.68% | viability [12] 97.6% | viability [13] 98.5% | inhibition [14] 0.875% | RAM network inhibition [15] 4.65%
81%: viability [6, 17]

N#CCCN1CCN(S(=O)(=O)c2ccc(S(=O)(=O)NC3CCCCC3)cc2)CC1
87.5%: viability [6, 16]
103%: viability [1]
100%: viability [6, 17]
inactive: Her2 level [2] 105% | viability [3] 103% | viability [4] 98.9% | viability [5] 100% | differential viability (reversal) ([6]; H69AR cells + 2 uM doxorubicin) 12.5% | inhibition [7] -2.69% | inhibition [8] 3.67% | growth inhibition [9] -1.9% | growth inhibition [10] -5.03% | viability increase [11] -0.74% | viability [12] 103% | viability [13] 97.8% | inhibition [14] 1.02% | RAM network inhibition [15] 5.92%

COc1ccc(C2CC(=O)C(C=NCCCN3CCOCC3)=C(O)C2)cc1 (stereo not drawn)
86.5%: viability [6, 16]
inactive: Her2 level [2] 82.5% | viability [3] 84.5% | viability [4] 102% | viability [5] 99.3% | differential viability (reversal) ([6]; H69AR cells + 2 uM doxorubicin) 12.8% | inhibition [7] -1.15% | inhibition [8] -1.33% | growth inhibition [9] -0.615% | growth inhibition [10] 1.58% | viability increase [11] 0.71% | viability [12] 103% | viability [13] 101% | inhibition [14] 2.07% | RAM network inhibition [15] 3.01%
84.5%: viability [1]
99.3%: viability [6, 17]
